# Test results reported in the supplement of paper PMC9477273.
# Test system: DRIVER-selected RNA biosensor (aptazyme) pool
# Assay: maximum fold change of ribozyme cleavage across biosensor pool versus no-compound control; higher = stronger biosensor response (ligand inhibits cleavage)
# Conditions: 10 µM
# How it was run: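 A pool of 1,730 ribozyme biosensors, resynthesized on an array, was transcribed with T7 at 37°C for 15–30 min in 9 mM rNTPs, with one compound present at a final 10 µM (added from a 10x DMSO stock). Reverse transcription followed at 50°C, and the cleaved and uncleaved products were PCR-barcoded and counted by Illumina sequencing. The reported fold change of cleavage is the highest value across all biosensors, taken as the ratio of cleaved:uncleaved read fractions relative to a no-compound condition and corrected with reference sequences.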
row,SMILES,maximum fold change
1,COc1ccccc1/C=C1N=C(c2ccc(Cl)c(Cl)c2)OC1=O,3.36
2,CCOC(=O)c1cnc2c(C)cc(Cl)cc2c1NCCCO,9.37
3,c1ccc(-c2nc3cc(Oc4ccc5[nH]c(-c6ccccn6)nc5c4)ccc3[nH]2)nc1,2.66
4,CCOc1cc2c(cc1OCC)C1C(C(=O)NCc3cccnc3)c3ccccc3C(=O)N1CC2 (stereo unspecified),4.02
5,C=CCNC(=O)/C(C#N)=C/c1c(Oc2ccccc2)nc2ccccn2c1=O,9.03
6,O=C(NCc1ccco1)c1ccccc1Br,2.5
7,CCc1ccc(C2c3c(-c4ccccc4O)n[nH]c3C(=O)N2CC2CCCO2)cc1 (stereo unspecified),1.83
8,CCN1CCN(C(=O)c2cc(C)nn2-c2ccccc2)CC1,2.67
9,CCOC(=O)N1CCC(NC(=O)c2ccc(CS(=O)c3cccc(C)c3)o2)CC1 (stereo unspecified),2.53
10,O=C1N=c2sc(nn2C(=N)/C/1=Cc1cccn1Cc1ccccc1F)N1CCCC1,4.06
11,Cc1ccc(C(=O)N(Cc2ccccc2F)C2CCS(=O)(=O)C2)cc1 (stereo unspecified),2.6
12,Cc1c(C(=O)N2CCN(C)CC2)sc2ncnc(N3CCN(c4ccccn4)CC3)c12,2.67
13,NC(=O)c1nc2n(c1N)CCCCC2,2.43
14,O=C1NC2(CCCCC2)N(C(=O)c2ccc(Cl)cc2)C2=C1CCCC2,2.89
15,O=C(NC1CCN(Cc2ccccc2)CC1)c1cc2c(=O)oc3ccccc3c2s1,7.21
16,Cc1oc2ncn3c(C)nnc3c2c1C(=O)NC1CC1,2.62

row,SMILES,maximum fold change
1,CC(=O)c1c(C)[nH]c2ccccc2c1=O,2.03
2,CCOC(=O)c1c(C)c(C(=O)N(CC)C2CCCCC2)c(C)n1C,2.31
3,Cc1nc(N2C(=O)c3oc4ccccc4c(=O)c3C2c2ccc(Cl)cc2)sc1C (stereo unspecified),2.07
4,O=c1c2cccnc2n(Cc2ccc(Cl)cc2)c(=O)n1CCc1ccccc1,2.13
5,C=Cc1ccc(Cn2c(C)c(CNCc3ccc(CC)cc3)c(C(=O)O)c2C)cc1,3.37
6,Cc1cccc(CNCc2c(C(=O)O)c(C)n(Cc3c(F)cccc3Cl)c2C)c1,1.89
7,O=C(Cn1ncc2c1-c1ccccc1OC2)N1CCC(Cc2ccccc2)CC1,3.52
8,CCOc1ccccc1CNC(=O)c1ccc(CS(=O)Cc2ccc(Cl)cc2)o1 (stereo unspecified),4.15
9,Cc1ccc(C(=O)N(Cc2ccccc2)c2ccccn2)cc1,2.65
10,Cc1cc2cc(CNC(=O)C3CCCC3)ccc2[nH]1,5.24
11,O=C(CSc1nnc(-c2ccc(Cl)s2)o1)N1CCOCC1,3.21
12,CN(Cc1ccccc1)C(=O)CCc1nc(CN2CCN(C(=O)c3noc4c3CCCC4)CC2)no1,4.1
13,COc1ccc(cc1C1=N/C(=CNc2ccccn2)/C(=O)O1)Cl,6.85
14,CC12CCC(C(=O)O)(c3nc4ccc5ncccc5c4nc31)C2(C)C (stereo unspecified),2.74
15,Cn1c(=O)c2c(-c3ccc(Cl)cc3)n(C3CCCCC3)cc2n(C)c1=O,2.62
